In the supplement of paper PMC8728848:
Many of the other results were omitted from the sample, so the strongest signals are more common in it than they were.

Assays:
Assay in all cases: glycan array binding signal (z-score within array); higher = stronger binding
Conditions in all cases: glycan notation: IUPAC condensed, linker removed
Fuc(a1-2)Gal(b1-3)GalNAc = biological target: Fuc(a1-2)Gal(b1-3)GalNAc
How it was run: (§1)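 Glycan array data were curated from 3228 arrays in the Consortium for Functional Glycomics database and kept only where the protein sequence was available. Glycan names were converted to IUPAC-condensed notation, and columns mapping to the same glycan were averaged. The binding signal is a within-array Z-score, averaged across arrays of the same protein sequence at different concentrations or buffers and across linkers. Negative Z-scores can be read as non-binding.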

Fuc(a1-2)Gal(b1-4)Glc6S = biological target: Fuc(a1-2)Gal(b1-4)Glc6S
How it was run: as §1

[1] = biological target: Fuc(a1-2)Gal(b1-4)[Fuc(a1-3)]GlcNAc(b1-2)Man(a1-3)[Fuc(a1-2)Gal(b1-4)[Fuc(a1-3)]GlcNAc(b1-2)Man(a1-6)]Man(b1-4)GlcNAc(b1-4)GlcNAc
How it was run: as §1

[2] = biological target: Fuc(a1-2)[Gal(a1-3)]Gal(b1-3)GlcNAc(b1-2)Man(a1-3)[Fuc(a1-2)[Gal(a1-3)]Gal(b1-3)GlcNAc(b1-2)Man(a1-6)]Man(b1-4)GlcNAc(b1-4)GlcNAc
How it was run: as §1

[3] = biological target: Fuc(a1-2)[Gal(a1-3)]Gal(b1-4)Glc
How it was run: as §1

Gal(a1-3)Gal = biological target: Gal(a1-3)Gal
How it was run: as §1

[4] = biological target: Gal(a1-4)Gal(b1-3)GlcNAc(b1-2)Man(a1-3)[Gal(a1-4)Gal(b1-3)GlcNAc(b1-2)Man(a1-6)]Man(b1-4)GlcNAc(b1-4)GlcNAc
How it was run: as §1

Gal(b1-3)GalNAc = biological target: Gal(b1-3)GalNAc
How it was run: as §1

[5] = biological target: Gal(b1-3)GlcNAc(b1-2)Man(a1-3)[Gal(b1-3)GlcNAc(b1-2)Man(a1-6)]Man(b1-4)GlcNAc(b1-4)GlcNAc
How it was run: as §1

[6] = biological target: Gal(b1-3)GlcNAc(b1-3)Gal(b1-4)GlcNAc
How it was run: as §1

[7] = biological target: Gal(b1-3)[Neu5Ac(b2-6)]GalNAc
How it was run: as §1

Gal(b1-4)Glc = biological target: Gal(b1-4)Glc
How it was run: as §1

[8] = biological target: Gal(b1-4)GlcNAc(b1-3)[Gal(b1-4)GlcNAc(b1-6)]Gal(b1-4)GlcNAc
How it was run: as §1

[9] = biological target: Gal(b1-4)GlcNAc(b1-3)[Gal(b1-4)GlcNAc(b1-6)]GalNAc
How it was run: as §1

Gal4S(b1-4)GlcNAc = biological target: Gal4S(b1-4)GlcNAc
How it was run: as §1

Gal4S6S(b1-4)GlcNAc = biological target: Gal4S6S(b1-4)GlcNAc
How it was run: as §1

GalNAc(b1-3)Gal = biological target: GalNAc(b1-3)Gal
How it was run: as §1

Glc(a1-6)Glc(a1-6)Glc = biological target: Glc(a1-6)Glc(a1-6)Glc
How it was run: as §1

Glc(b1-6)Glc = biological target: Glc(b1-6)Glc
How it was run: as §1

[10] = biological target: GlcNAc(a1-4)Gal(b1-4)GlcNAc(b1-3)Gal(b1-4)[Fuc(a1-3)]GlcNAc(b1-3)Gal(b1-4)[Fuc(a1-3)]GlcNAc
How it was run: as §1

[11] = biological target: GlcNAc(b1-2)[GlcNAc(b1-4)]Man(a1-3)[GlcNAc(b1-2)Man(a1-6)]Man(b1-4)GlcNAc(b1-4)GlcNAc
How it was run: as §1

[12] = biological target: GlcNAc(b1-3)[GlcNAc(b1-6)]Gal(b1-4)GlcNAc
How it was run: as §1

[13] = biological target: GlcNAc(b1-4)Gal(b1-4)GlcNAc
How it was run: as §1

[14] = biological target: GlcNAc(b1-4)GlcNAc(b1-4)GlcNAc
How it was run: as §1

[15] = biological target: Neu5Ac(a2-3)Gal(b1-3)[Fuc(a1-4)]GlcNAc
How it was run: as §1

[16] = biological target: Neu5Ac(a2-3)Gal(b1-4)GlcNAc(b1-2)Man(a1-3)[GlcNAc(b1-2)Man(b1-4)GlcNAc(b1-2)Man(a1-6)]Man(b1-4)GlcNAc(b1-4)GlcNAc
How it was run: as §1

[17] = biological target: Neu5Ac(a2-3)Gal(b1-4)GlcNAc(b1-6)[Neu5Ac(a2-3)Gal(b1-3)]GalNAc
How it was run: as §1

[18] = biological target: Neu5Ac(a2-3)Gal(b1-4)[Fuc(a1-3)]GlcNAc(b1-3)Gal
How it was run: as §1

[19] = biological target: Neu5Ac(a2-3)Gal(b1-4)[Fuc(a1-3)]GlcNAc(b1-6)[Neu5Ac(a2-3)Gal(b1-3)]GalNAc
How it was run: as §1

[20] = biological target: Neu5Ac(a2-3)Gal(b1-4)[Fuc(a1-3)]GlcNAc6S
How it was run: as §1

Neu5Ac(a2-3)GalNAc = biological target: Neu5Ac(a2-3)GalNAc
How it was run: as §1

Neu5Ac(a2-6)Gal(b1-4)Glc = biological target: Neu5Ac(a2-6)Gal(b1-4)Glc
How it was run: as §1

[21] = biological target: Neu5Ac(a2-6)Gal(b1-4)GlcNAc(b1-2)Man(a1-3)[GlcNAc(b1-2)Man(a1-6)]Man(b1-4)GlcNAc(b1-4)GlcNAc
How it was run: as §1

[22] = biological target: Neu5Ac(a2-8)Neu5Ac(a2-3)[GalNAc(b1-4)]Gal(b1-4)Glc
How it was run: as §1

[23] = biological target: Neu5Ac(a2-8)Neu5Ac(a2-8)Neu5Ac(a2-8)Neu5Ac(a2-3)[GalNAc(b1-4)]Gal(b1-4)Glc
How it was run: as §1

[24] = biological target: Neu5Gc(a2-3)Gal(b1-3)[Fuc(a1-4)]GlcNAc
How it was run: as §1

Neu5Gc(a2-6)GalNAc = biological target: Neu5Gc(a2-6)GalNAc
How it was run: as §1

B1: CLEC9a (Mus musculus), Q8BRU4 (protein)
chain: MHAEEIYTSLQWDIPTSEASQKCQSPSKCSGAWCVVTMISCVVCMGLLATSIFLGIKFFQVSSLVLEQQERLIQQDTALVNLTQWQRKYTLEYCQALLQRSLHSGSDCSPCPHNWIQNGKSCYYVFERWEMWNISKKSCLKEGASLFQIDSKEEMEFISSIGKLKGGNKYWVGVFQDGISGSWFWEDGSSPLSDLLPAERQRSAGQICGYLKDSTLISDKCDSWKYFICEKKAFGSCI
glycan array binding signal (z-score) (Fuc(a1-2)Gal(b1-3)GalNAc): 0.078
glycan array binding signal (z-score) (Fuc(a1-2)Gal(b1-4)Glc6S): 0.626
glycan array binding signal (z-score) [1]: 2.21
glycan array binding signal (z-score) [2]: 3.03
glycan array binding signal (z-score) [3]: 1.11
glycan array binding signal (z-score) (Gal(a1-3)Gal): 1.37
glycan array binding signal (z-score) [4]: 3.35
glycan array binding signal (z-score) (Gal(b1-3)GalNAc): -0.657
glycan array binding signal (z-score) [5]: 1.97
glycan array binding signal (z-score) [6]: 1.18
glycan array binding signal (z-score) [7]: 1.89
glycan array binding signal (z-score) (Gal(b1-4)Glc): -0.825
glycan array binding signal (z-score) [8]: 0.779
glycan array binding signal (z-score) [9]: 1.87
glycan array binding signal (z-score) (Gal4S(b1-4)GlcNAc): 1.88
glycan array binding signal (z-score) (Gal4S6S(b1-4)GlcNAc): -1.4
glycan array binding signal (z-score) (GalNAc(b1-3)Gal): 0.273
glycan array binding signal (z-score) (Glc(a1-6)Glc(a1-6)Glc): -0.171
glycan array binding signal (z-score) (Glc(b1-6)Glc): 0.001
glycan array binding signal (z-score) [10]: 0.915
glycan array binding signal (z-score) [11]: 4.01
glycan array binding signal (z-score) [12]: -1.89
glycan array binding signal (z-score) [13]: 0.714
glycan array binding signal (z-score) [14]: 2.95
glycan array binding signal (z-score) [15]: -0.871
glycan array binding signal (z-score) [16]: 2.01
glycan array binding signal (z-score) [17]: -0.1
glycan array binding signal (z-score) [18]: -1.7
glycan array binding signal (z-score) [19]: 1.35
glycan array binding signal (z-score) [20]: -0.627
glycan array binding signal (z-score) (Neu5Ac(a2-3)GalNAc): -1.07
glycan array binding signal (z-score) (Neu5Ac(a2-6)Gal(b1-4)Glc): 0.132
glycan array binding signal (z-score) [21]: -0.365
glycan array binding signal (z-score) [22]: 0.872
glycan array binding signal (z-score) [23]: 2.43
glycan array binding signal (z-score) [24]: -0.987
glycan array binding signal (z-score) (Neu5Gc(a2-6)GalNAc): -0.83
